Measurements from PubChem BioAssay AID596 (National Center for Advancing Translational Sciences (NCATS), 2007).
Among all 71,000 compounds or so, about 1,400 (2%) were called active. Roughly 3% stayed inconclusive and do not appear here. For the sample, actives were picked, then their nearest neighbours and some compounds at random. A number with no mark means an inactive call. Calls follow the shape of the dose curve; as a rule, active = well fitted curve in the direction sought with a large enough effect; inconclusive = small, poorly fitted or top-dose-only effect; inactive = no such curve, though single readings can be large or run the other way.

biological target: Microtubule-associated protein tau (Homo sapiens) (UniProt P10636); experiment: qHTS Assay for Tau Filament Binding; details: recombinant tau filaments, thioflavin S fluorescence, 15 h, filaments grown with octadecylsulfate alongside compound; series mostly up to 57.1 µM; activity change, negative = inhibition: at the top concentration;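 also: actives lower thioflavin S fluorescence by blocking filaments or displacing dye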
Sequence (P10636 whole entry, looked up): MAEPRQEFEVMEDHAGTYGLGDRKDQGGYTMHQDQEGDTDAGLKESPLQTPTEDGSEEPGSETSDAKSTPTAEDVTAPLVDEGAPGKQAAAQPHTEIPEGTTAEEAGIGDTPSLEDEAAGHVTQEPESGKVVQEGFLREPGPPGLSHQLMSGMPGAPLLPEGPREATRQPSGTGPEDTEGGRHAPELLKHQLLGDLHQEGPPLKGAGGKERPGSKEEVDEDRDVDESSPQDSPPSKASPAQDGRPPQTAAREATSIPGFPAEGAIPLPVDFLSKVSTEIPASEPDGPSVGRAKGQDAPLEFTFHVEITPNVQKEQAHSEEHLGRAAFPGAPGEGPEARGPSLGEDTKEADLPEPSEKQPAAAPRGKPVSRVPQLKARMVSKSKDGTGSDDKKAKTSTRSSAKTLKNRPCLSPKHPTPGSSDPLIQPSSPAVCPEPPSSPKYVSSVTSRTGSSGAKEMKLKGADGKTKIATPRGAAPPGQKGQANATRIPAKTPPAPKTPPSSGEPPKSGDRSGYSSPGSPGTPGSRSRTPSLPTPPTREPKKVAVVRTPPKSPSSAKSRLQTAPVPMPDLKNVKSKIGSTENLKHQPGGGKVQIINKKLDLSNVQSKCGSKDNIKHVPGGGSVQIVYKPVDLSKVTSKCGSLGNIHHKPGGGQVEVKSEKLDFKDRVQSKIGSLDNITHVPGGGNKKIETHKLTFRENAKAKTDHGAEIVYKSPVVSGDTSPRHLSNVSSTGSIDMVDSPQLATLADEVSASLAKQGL
Procedure, shortened: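 Recombinant tau protein (human, 1 uM final) plus 30 uM ODS in HEPES pH 7.4 with NaCl, DTT and thioflavine S. Compound present from the start; fluorescence at 510 nm after 15 h, 37 C.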
% is scaled to controls: 0 for no effect and ±100 for the full control effect; potency is read from the fitted curve at half-maximal effect.

| SMILES | activity change, negative = inhibition | Potency |
| --- | --- | --- |
| Cn1c(=O)c(CCc2ccccc2)nc2cnc(Nc3ccccc3)nc21 | 102% |  |
| COc1ccc(Cc2nnc(NS(=O)(=O)Cc3ccccc3)s2)cc1 | -0.8% |  |
| C[C@]1(C(=O)NCCc2c[nH]c3ccccc23)C=C[C@@H](Cc2ccccc2)N1C(=O)c1ccccc1 | 78.2% |  |
| CCn1c(SCC(=O)NCC2CCCO2)nc2cc(S(=O)(=O)N3CCCCC3)ccc21 (stereo unspecified) | 0.9% |  |
| O=c1c(-c2cccs2)nc2cnc(Oc3ccccc3)nc2n1-c1ccccc1 | 47.6% |  |
| CC(C)C[C@@H](CC(=O)N[C@@H](CCC(=O)O)CC(=O)O)NC(=O)[C@@H]1CCCC[C@H]1NC(=O)C[C@@H](NC(=O)C[C@H](CO)NC(=O)[C@@H]1CCCC[C@H]1N)C(C)C | -3.3% |  |
| CCN(CC)S(=O)(=O)N1CCC(C(=O)NC(C)CCc2ccccc2)CC1 (stereo unspecified) | 6% |  |
| COC(=O)CCCCCN1C(=O)NC(c2ccc(-c3ccccc3)cc2)C(C(=O)OCc2ccccc2)=C1C (stereo unspecified) | -3.4% |  |
| Cc1cccc(C(=O)O)c1[N+](=O)[O-] | 11.9% |  |
| COc1cc(Br)cc(/C=N/c2ncn[nH]2)c1O |  | 1.58 µM (active) |
| COC(=O)[C@@]1(C)C=C[C@@H](Cc2ccccc2)N1C(C)=O | -6.5% |  |
| N/C(=N\c1nc2ccccc2o1)NC(=O)C(Cc1ccccc1)N1C(=O)c2ccccc2C1=O (stereo unspecified) |  | 12.6 µM (active) |
| CCN(CC)C(=O)c1sc(NC(=O)c2ccco2)c(C#N)c1C | 5.3% |  |
| Cc1ccnc(SCCn2c(N(C)Cc3ccccc3)nc3c2c(=O)n(C)c(=O)n3C)n1 | 0.1% |  |
| Cc1cc(C)c2c(n1)nn1c(N3CCOCC3)cc(C)nc21 | 18.9% |  |
| CCOc1ccccc1N=C1NC(=O)CS1 | -6% |  |
| COc1ccccc1-c1nc(NCCNC(C)=O)c2ccccc2n1 | -3.8% |  |
| Cc1ccc(C2CC(c3cccc(Br)c3)n3nc(N)nc3N2)cc1 (stereo unspecified) | -30% |  |
| COc1ccc(-n2c(=O)c(C)nc3cnc(N4CCOCC4)nc32)cc1 | -8.4% |  |

| SMILES | activity change, negative = inhibition | Potency |
| --- | --- | --- |
| CC(Cc1ccccc1)C(=O)N(C)Cc1ccccc1 (stereo unspecified) | -18.4% |  |
| CN(C)CCSc1nc(N)c2c3c(sc2n1)COC(C)(C)C3 |  | 12.6 µM (active) |
| COCCn1c(=O)[nH]c2cc(C(=O)NCc3cccnc3)ccc2c1=O | 6.2% |  |
| COC(=O)CCNc1ccc2c(c1)OCCO2 | 1.2% |  |
| CCSC1=C(C#N)C(=O)n2c1cc1c2CCCC1 |  | 25.1 µM (active) |
| CCSc1ncnc2c(C#N)c3n(c12)CCCCC3 | 11.1% |  |
| N#Cc1nc(N)nc(N(c2ccccc2)c2ccccc2)n1 |  | 7.94 µM (active) |
| CCCCCC(=O)Nc1ccc2oc(-c3ccncc3)nc2c1 | -29.6% |  |
| O=C(c1cnccn1)N1CCC2(CCN(Cc3cc(C(F)(F)F)cc(C(F)(F)F)c3)CC2)CC1 | -9.4% |  |
| Brc1ccc(OCCn2ccnc2)cc1 | -24.1% |  |
| c1coc(-c2nc3nc4ccccc4n3nc2-c2ccco2)c1 |  | 3.16 µM (active) |
| COCCCNC(=O)CSc1nc2ccc(N3CCOCC3)cc2c(=O)n1CCc1ccccc1 | -17.5% |  |
| C[N+](C)(C)CCCCCNCC12CC3CC(CC(C3)C1)C2 |  | 31.6 µM (active) |
| Cc1ccc2c(NC(=O)C3CC3)cccc2n1 | -1.6% |  |
| COc1ccc(S(=O)(=O)Nc2ccc3c(c2)OCO3)cc1Cl |  | 20 µM (active) |
| O=Cc1c(Cl)cccc1Cl | 4.8% |  |
| CCC(C)(C(=O)NC1CCCC1)N(C(=O)CNC(C)=O)c1ccc(C)cc1 (stereo unspecified) | -10.2% |  |
| O=S(=O)(NCc1cccnc1)c1ccc(Br)s1 | -1.9% |  |
| O=C(Cl)c1ccccc1[N+](=O)[O-] | 8% |  |

| SMILES | activity change, negative = inhibition | Potency |
| --- | --- | --- |
| Cc1nn(C(=O)c2ccoc2C)c(N)c1-c1ccccc1 | -16.2% |  |
| CCOC(=O)c1cn(CC(=O)Nc2ccc(C(C)C)cc2)nn1 | -18% |  |
| Oc1ccc(-c2csc(Nc3cccnc3)n2)cc1 | -0.1% |  |
| CC(=O)N1CCC(C(=O)Nc2nc(-c3ccccc3)ns2)CC1 |  | 10 µM (active) |
| O=C(Nc1ccccc1)Nc1ccccc1C(=O)NCc1ccco1 | -4.8% |  |
| CCN1C(=O)c2cccc3c(N)ccc1c23 |  | 25.1 µM (active) |
| C=CCOC(=O)COCCC(C)C | 13.7% |  |
| CCNC(=S)NCC | -11.9% |  |
| CC1CCCC(NC(=O)CSc2nccn2C)C1C (stereo unspecified) | 9% |  |
| O=C(NCc1ccco1)c1cccn2c(=O)c3cc(Br)ccc3nc12 |  | 25.1 µM (active) |
| NC1(C(=O)OCc2ccccc2)CCCC1 | 6.1% [at 11.4 µM] |  |
| O=C(O)/C(=C/c1c(C(=O)O)[nH]c2cc(Cl)cc(Cl)c12)c1ccccc1 | -6.4% |  |
| Cn1c(-c2ccco2)nc2cc3ccccc3cc21 | 97.4% |  |
| COC(=O)C1(Cc2ccccc2)C=C2C(=C(C)C(=O)C2C)CN1 (stereo unspecified) | 21.1% |  |
| CN(C)C(=O)/N=N\C(=O)N(C)C | -7.5% |  |
| COc1ccccc1-c1cc(NCc2cccs2)ncn1 | -0.6% |  |
| FC(F)(F)c1cc(-c2ccco2)nc(N2CCOCC2)n1 | 4% |  |
| CCN(CC)CCN1C(=O)C(=O)/C(=C(/O)c2ccccc2)C1c1ccccc1F (stereo unspecified) | 6.1% |  |
